Six1-Eya2 blk: Six1/Eya2 interaction inhibition; activity change, % (test concentration not listed); 0.56% of 360,000 active; Q15475+O00167; AID 651725; AlphaScreen GST-Six1/His-Eya2 binding, biochemical; active compounds read low; in the data active = activity change below about -65%; inconclusive = mostly about -30% to -63%
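AlphaScreen luminescence read after one hour at 37 °C in darkness. Pin-transferred compounds met GST-Six1 and His-Eya2 protein (5X stock 250 nM/500 nM) plus glutathione donor and Ni-chelate acceptor beads (5X, 50 ug/mL).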
IL-1B inflam inh: inflammasome signaling inhibition, IL-1 beta readout; 4.7% of 360,000 active; activity change, % at 57.5 µM; THP-1 LPS/ATP IL-1B secretion, AlphaLISA, 16 h; active compounds read low; AID 743279; in the data active = activity change below about -50%; inconclusive = mostly about -30% to -49%
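Secreted IL-1B measured by AlphaLISA bead assay after 16 h compound exposure of THP-1 cells; compounds (final up to 57.5 uM) added 1 h before LPS (250 ng/mL) and ATP (1.25 mM) stimulation; lower signal means less secretion.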
DT40 TDP1 CPT: growth inhibition of DT40 Tdp1-/-;hTDP1 cells with camptothecin (screen for TDP1 inhibitors) | Potency, µM (top dose mostly 46.2 µM), for inactives: top-dose activity change, negative = growth inhibition, most hits filed as inhibitors | AID 686979 | chicken DT40 Tdp1-/-;hTDP1 cells + 20 nM CPT, ATP luminescence, 48 h | 12% of 420,000 active; note: potency is the fitted concentration of half-maximal effect; nearly all actives have a fitted effect of over 55% in size
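Chicken DT40 Tdp1-/- cells stably complemented with human TDP1 were seeded at 400 cells/well in medium containing 20 nM camptothecin, exposed to pin-transferred compounds, and grown at 37 °C for at least 48 hr. Viability was read as ATP luminescence.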
CtBP-E1A blk: inhibitors of CtBP/E1A interaction. AlphaScreen GST-E1A/His-CtBP binding, 1536-well; active compounds read low. activity change, % (concentration not given with the values). 0.49% of 340,000 active. AID 651724; in the data active = activity change below about -65%; inconclusive = mostly about -30% to -63%
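AlphaScreen with 125 nM GST-E1A and 125 nM His-CtBP (5X stocks) in Tris pH 8.0, 300 mM NaCl, BSA, Tween 20, TCEP. Compounds preincubated 2 h at 37 deg C, then glutathione donor/nickel acceptor beads added for 1 h at 37 deg C in dark.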
TDP1 inh: blocks human tyrosyl-DNA phosphodiesterase 1; Q9NUW8; recombinant TDP1, AlphaScreen DNA substrate cleavage; Potency, µM (series often up to 130 µM), for the others: at the highest dose activity change, negative = inhibition, usual class: inhibitors; 0.28% of 350,000 active; note: potency is the fitted concentration of half-maximal effect; nearly all actives have a fitted effect of over 40% in size
Target sequence (Q9NUW8 whole entry, looked up): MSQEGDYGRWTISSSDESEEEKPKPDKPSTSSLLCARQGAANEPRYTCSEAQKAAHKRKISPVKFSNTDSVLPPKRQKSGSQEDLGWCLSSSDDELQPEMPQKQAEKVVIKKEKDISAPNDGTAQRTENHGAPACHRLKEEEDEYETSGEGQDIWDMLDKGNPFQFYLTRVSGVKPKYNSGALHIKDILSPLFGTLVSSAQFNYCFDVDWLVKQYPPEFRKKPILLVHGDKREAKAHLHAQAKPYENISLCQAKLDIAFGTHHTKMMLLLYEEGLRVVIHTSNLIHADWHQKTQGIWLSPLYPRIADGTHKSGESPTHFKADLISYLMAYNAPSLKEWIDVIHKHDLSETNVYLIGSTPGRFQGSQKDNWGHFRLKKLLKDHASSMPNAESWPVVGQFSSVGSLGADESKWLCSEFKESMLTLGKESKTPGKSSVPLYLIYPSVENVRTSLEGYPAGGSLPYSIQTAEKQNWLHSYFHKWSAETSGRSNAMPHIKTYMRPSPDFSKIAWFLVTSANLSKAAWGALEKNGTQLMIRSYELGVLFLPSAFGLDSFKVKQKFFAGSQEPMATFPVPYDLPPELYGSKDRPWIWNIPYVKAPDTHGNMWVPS
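Recombinant E. coli-expressed Tdp1 (1 nM) preincubated with compound 15 min at RT, then 5'-biotin/3'-phosphotyrosine-FITC DNA substrate (15 nM) added for 5 min. AlphaScreen beads (10 ug/ml) added, 10 min RT; tyrosine-FITC cleavage read as signal loss.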
DT40 TDP1 no CPT: qHTS for Inhibitors of human tyrosyl-DNA phosphodiesterase 1 (TDP1): qHTS in cells in absence of CPT; DT40 Tdp1-/- hTDP1 cells, no CPT, ATP luminescence, 48 h; 15% of 420,000 active; Potency, µM (titrated, usually from 46.2 µM), inactives show at the highest dose activity change, negative = growth inhibition, usual class: inhibitors; note: potency is the fitted concentration of half-maximal effect; nearly all actives have a fitted effect of over 55% in size
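Luminescent ATP content (CellTiter-Glo) served as the growth readout. Knockout chicken DT40 cells expressing human TDP1 were exposed to compounds without camptothecin for a minimum 48 hr at 37 °C.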
An asterisk follows results filed as active; ? = inconclusive; / = not tested or not shown; [ ] = another dose, or the depositor's remark. A selection: hits, their analogues and other compounds. The true share with any hit is near 18%. Unless noted, calls come from the whole dose curve; as a rule, active = well fitted curve in the direction sought with a large enough effect; inconclusive = small, poorly fitted or top-dose-only effect, or another doubt; inactive = no such curve, though single readings can be large; an effect the other way counts as inactive or inconclusive. % is set by controls: 0 for no effect and ±100 for the full control effect.

SMILES	Six1-Eya2 blk	IL-1B inflam inh	DT40 TDP1 CPT	CtBP-E1A blk	TDP1 inh	DT40 TDP1 no CPT
Cc1ccc(NC(=O)C2(C)CCN2C(=O)Cc2ccccc2)cc1C (centres undefined)	0	9	?	0	/	16µM*
CCN1C(=O)[C@H]2[C@@H](c3ccc(C(F)(F)F)cc3)N[C@]3(CCCN(Cc4ccc(C(F)(F)F)cc4)C3=O)[C@H]2C1=O	7	-21	12µM*	5	/	12µM*
CCC(=O)N(CC(=O)Nc1sc(C)c(C)c1C(N)=O)C1CCCC1	6	17	23µM*	-8	5%	13µM*
Fc1cccc(CSc2nc(NCCc3ccccc3)c3ccccc3n2)c1	/	/	16µM*	/	-9%	23µM*
NS(=O)(=O)c1ccc(CCNc2nn3c(-c4cccc(OC(F)(F)F)c4)cnc3s2)cc1	-23	-84*	12µM*	-15	/	13µM*
Cn1cccc1C(=O)N1CCC2(CCCN(c3cccc(-c4ccccc4)c3)C2)CC1	/	/	?	/	/	13µM*
COc1ccc(CN2CCN(Cc3ccc4ccccc4c3)CC2)cc1OC	?	?	?	-20	/	18µM*
COCCCN1C(=O)C(CC(=O)NCc2cccc3ccccc23)CC(C(=O)N(C(C)C)C(C)C)=C1C (centres undefined)	5	-26	-24%	-21	/	?
Cc1ccc(Nc2cc(=O)oc3ccccc23)c(C)c1	6	0	-3%	-1	-4%	5%
Cc1ccc(Nc2c(-c3cccs3)nc3nc(C)cc(C)n23)cc1	/	/	23µM*	/	-2%[12.3 µM]	?
CCCCSc1nc(C)cc(C)c1S(=O)(=O)c1ccccc1C	5	19	18µM*	10	/	?
c1ccc(Nc2nc(-c3ccncc3)nc3ccccc23)cc1	-1	5	-2%	-3	-1%	-19%
COc1ccccc1N1CCN(C(=O)c2cnc(N3CCOCC3)c3ccccc23)CC1	/	/	?	/	0%	16µM*
COc1cc(CN2CCCC(c3nc(-c4ccncc4)ncc3-c3ccccc3)C2)ccc1O (centres undefined)	/	/	-9%[9.04 µM]	/	/	-5%
O=C(Nc1ccccc1)N1CCCC1	4	-1	6%	8	4%	2%
CCOC(=O)c1c(CN(C)C)oc2cc(CN(C)C)c(O)c(CSc3ccccc3)c12	?	-50*	-21%	-20	9%	-24%
O=C(NCc1ccc(F)cc1)N1CCN(C(=O)c2ccccc2)CC1	2	-4	-11%	/	-3%[56.1 µM]	-26%
CCOc1ccccc1CNC(=O)CCc1c(C)nn(-c2ccc(N3CCCC3)nn2)c1C	/	/	?	/	7%	21µM*
O=[N+]([O-])c1c(NCCCO)cc(N2CCN(Cc3ccc4c(c3)OCO4)CC2)c2nonc12	-8	-10	6.5µM*	-15	3%	5.8µM*
Cc1cc(Cl)c(OCCCNCc2ccccc2)c(Br)c1	1	?	?	5	2%	18µM*
Cc1nc(=S)n(-c2ccccc2)[nH]1	0	19	-1%	2	4%	5%
Cc1cc(C)nc(SCC(=O)c2ccc(F)c(C)c2)n1	5	-1	-8%	/	/	1%

Screens (PubChem)
